Screening data (PubChem)
GSH fluor – GSH bead compound fluorescence profile; GSH beads flow cytometry, compound fluorescence 488/530 nm; stronger effect = higher value; fluorescence (KMESF) at 10 µM; 190,000 compounds, 0.25% hits; in the data active = fluorescence above about 89;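 also: glutathione beads carrying GST-tagged Bcl family fusion proteins plus one bare bead set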
Avidin fluor – compound fluoresces at 488/530 nm on avidin beads | compound fluorescence 488/530 nm, flow cytometry; stronger effect = higher value | fluorescence (KMESF) at 10 µM | 220,000 compounds, 0.38% hits; in the data active = fluorescence above about 47
RGS7-Gao reg – modulates binding of RGS7 to human Galphao; Multiplexed bead flow cytometry; actives lie on both sides; AID 1439; P09471; binding response (% of control), % at 10 µM; 220,000 compounds, 0.35% hits; in the data active = binding response below about 49% or above about 150%; inconclusive = no clear call, values can overlap the other calls; inactive = in between;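 also: fluorescent Galphao held in activated GDP-AlF4 state binding bead-coupled RGS7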
Target sequence (P09471 whole entry, looked up): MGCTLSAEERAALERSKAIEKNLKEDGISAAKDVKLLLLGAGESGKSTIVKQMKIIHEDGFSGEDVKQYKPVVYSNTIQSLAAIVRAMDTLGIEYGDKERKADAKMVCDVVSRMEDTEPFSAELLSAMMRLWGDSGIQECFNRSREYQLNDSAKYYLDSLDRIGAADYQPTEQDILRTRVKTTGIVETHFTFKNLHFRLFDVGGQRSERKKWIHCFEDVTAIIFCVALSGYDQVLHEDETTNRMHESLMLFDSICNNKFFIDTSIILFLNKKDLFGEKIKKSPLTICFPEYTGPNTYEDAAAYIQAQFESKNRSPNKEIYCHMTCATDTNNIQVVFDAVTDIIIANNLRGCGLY
RGS8-Gao – regulators of human RGS8-Galphao interaction. 220,000 compounds, 0.34% hits. P09471. multiplexed bead flow cytometry, RGS8-Galphao binding; actives lie on both sides. response (percent of control binding), % at 10 µM; in the data active = response below about 60% or above about 140%; inactive = in between;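 also: Galphao activated as the GDP aluminium fluoride complex binding bead-coupled RGS8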
RGS4-Gao reg – human RGS4-Galphao interaction regulation; Multiplexed bead flow cytometry, RGS4-Galphao binding; actives lie on both sides; binding response (% of control), % at 10 µM; 220,000 compounds, 0.33% hits; AID 1415; in the data active = binding response below about 49% or above about 150%; inactive = in between;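 also: fluorescent Galphao activated with aluminum fluoride binding bead-coupled RGS4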
RGS16-Gao – RGS16-Galphao interaction regulator (human); 220,000 compounds, 0.38% hits; bead-based flow cytometry RGS16-Galphao binding, fluorescence; actives lie on both sides; binding response (% of control), % at 10 µM; AID 1441;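 also: Galphao activated by GDP with aluminum fluoride before binding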
Target sequence (O15492 whole entry, looked up): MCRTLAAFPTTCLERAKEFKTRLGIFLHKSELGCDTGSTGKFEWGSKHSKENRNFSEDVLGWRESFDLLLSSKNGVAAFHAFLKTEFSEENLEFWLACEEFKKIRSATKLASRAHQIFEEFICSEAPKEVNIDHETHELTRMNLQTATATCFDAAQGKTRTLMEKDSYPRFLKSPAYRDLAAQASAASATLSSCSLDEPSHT
Target sequence (P09471 whole entry, looked up): as the sequence (P09471 whole entry, looked up) above
RGS-Gao – modulates binding between human RGS4 and Galphao; shares compounds with RGS16-Gao; multiplexed bead flow cytometry, RGS–Galpha-o binding; 1,600 compounds, 99% hits; RGS4–Galpha-o binding response, % at 10 µM;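 also: fluorescently labeled Galpha-o bound to GDP with aluminium fluoride binding biotinylated RGS beads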
Avidin counter – counter-screen: compounds disrupting biotin binding to avidin beads; shares compounds with RGS16-Gao; streptavidin beads, fluorescein-biotin binding, flow cytometry; inhibition, % at 10 µM; 1,700 tested, under 10 active; AID 1783;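 active = inhibition above 50%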;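 also: median green fluorescence of gated singlet beads compared with DMSO control wells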
RGS8-Gao confirm – confirmation of regulators of human RGS8-Galphao interaction; shares compounds with RGS16-Gao; bead-based flow cytometry RGS8-Galphao binding, fluorescence; actives lie on both sides; binding response (% of control), % at 10 µM; 1,700 compounds, 3% hits; in the data active = binding response below about 72% or above about 130%; inactive = in between;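 also: Galphao activated as GDP AlF4 complex before binding bead RGS8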
RGS7-Gao single – RGS7-Galphao interaction regulation, single point confirmation; 1,700 compounds, 7.8% hits; response (percent of control binding), % at 10 µM; bead-based flow cytometry RGS7-Galphao binding; actives lie on both sides; shares compounds with RGS16-Gao; AID 1837; in the data active = response below about 75% or above about 130%; inactive = in between;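 also: fluorescent Galphao activated with GDP and aluminum fluoride binding bead-coupled RGS7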
RGS16-Gao single – confirmation of regulators of human RGS16-Galphao interaction. shares compounds with RGS16-Gao. bead-based flow cytometry, RGS16-Galphao binding; actives lie on both sides. response (% of control binding), % at 10 µM. 1,700 compounds, 4% hits; in the data active = response below about 74% or above about 130%; inactive = in between;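 also: Galphao activated as the GDP aluminium fluoride complex binding bead-coupled RGS16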
RGS4-Gao confirm – confirmation of regulators of human RGS4-Galphao interaction; RGS4-Galphao binding, multiplexed bead flow cytometry; actives lie on both sides; binding response (% of control), % at 10 µM; 1,700 compounds, 4% hits; shares compounds with RGS16-Gao; in the data active = binding response below about 74% or above about 130%; inactive = in between
RGS19-Gao single – confirmation of regulators of human RGS19-Galphao interaction | shares compounds with RGS16-Gao | bead-based flow cytometry RGS19-Galphao binding; actives lie on both sides | response (percent of control binding), % at 10 µM | 1,700 compounds, 5% hits | AID 1841; in the data active = response below about 50% or above about 160%; inactive = in between
Of the large screens only hits and unclear results are named; the others gave an inactive call (follow-up assays come after a bar, where shown); [ ] = another dose, or the depositor's remark. A selection: hits, their analogues and other compounds. The true share with any hit is near 1.2%. Unless noted, no rule for the calls is given here.

COCCN1Cc2cccc(C(=O)NCc3ccccn3)c2C1=O	none
Cc1ccc(S(=O)(=O)C(F)(F)F)cc1NC(=O)c1cccnc1	RGS16-Gao 181[activator] | RGS-Gao 108 | Avidin counter inactive | RGS8-Gao confirm inactive | RGS7-Gao single inactive | RGS16-Gao single inactive | RGS4-Gao confirm inactive | RGS19-Gao single inactive
O=Cc1ccc(-c2ccc(Cl)cc2Cl)[nH]1	RGS7-Gao reg 16, RGS8-Gao 26, RGS4-Gao reg 26, RGS16-Gao 15 | Avidin counter inactive | RGS8-Gao confirm inactive | RGS7-Gao single inactive | RGS16-Gao single inactive | RGS4-Gao confirm inactive | RGS19-Gao single inactive
CC(=O)c1cc(C#N)c(SCC(=O)OC(C)(C)C)nc1C	Avidin fluor 138, RGS7-Gao reg 183[activator] | RGS-Gao 117 | Avidin counter inactive | RGS8-Gao confirm inactive | RGS7-Gao single inactive | RGS16-Gao single inactive | RGS4-Gao confirm inactive | RGS19-Gao single inactive
O=C(N[C@@H](Cc1ccc(O)cc1)C(=O)O)c1ccc(C(F)(F)F)cc1	RGS7-Gao reg 152[activator] | RGS-Gao 138 | Avidin counter inactive | RGS8-Gao confirm inactive | RGS7-Gao single inactive | RGS16-Gao single inactive | RGS4-Gao confirm inactive | RGS19-Gao single inactive
CCN1CCN(C(=O)CCNC(=O)Cn2ccc3ccccc3c2=O)CC1	none
CCn1c(=O)n(CC(=O)NC2CCCC(C)C2C)c(=O)c2ccccc21 (stereo unspecified)	Avidin fluor 99, RGS7-Gao reg 198[activator] | RGS-Gao 119
O=C(NN=C1CCN(Cc2ccccc2)CC1)C(O)c1ccccc1 (stereo unspecified)	none
Cc1ccc(S(=O)(=O)N(C)C)cc1NC(=O)c1ccncc1	none
Cc1cc(-c2n[nH]c(=S)n2/N=C/c2cc([N+](=O)[O-])ccc2Cl)n[nH]1	RGS16-Gao -2.0 | RGS-Gao 83 | Avidin counter inactive | RGS8-Gao confirm inactive | RGS7-Gao single inactive | RGS16-Gao single inactive | RGS4-Gao confirm inactive | RGS19-Gao single inactive
COCCn1c(C)cc(C(=O)COC(=O)c2ccc3ncsc3c2)c1C	RGS7-Gao reg 15, RGS8-Gao 47, RGS4-Gao reg -46, RGS16-Gao -53 | Avidin counter inactive | RGS8-Gao confirm inactive | RGS7-Gao single inactive | RGS16-Gao single inactive | RGS4-Gao confirm inactive | RGS19-Gao single inactive
Nc1c(C(=O)NCC2CCCO2)sc2nc3c(c(-c4ccco4)c12)CC/C3=C\c1ccco1 (stereo unspecified)	RGS7-Gao reg 44 | RGS-Gao 73 | Avidin counter inactive | RGS8-Gao confirm 70 | RGS7-Gao single 52 | RGS16-Gao single 70 | RGS4-Gao confirm inactive | RGS19-Gao single 24
O=C1CCCC2=C1C(c1ccccc1O)C1=C(CCCC1=O)O2	RGS8-Gao 141[activator] | RGS-Gao 113 | Avidin counter inactive | RGS8-Gao confirm inactive | RGS7-Gao single inactive | RGS16-Gao single inactive | RGS4-Gao confirm inactive | RGS19-Gao single inactive
Cc1nc(NC(=O)c2ccccc2)sc1C1(C)CC(c2c(Cl)cccc2Cl)=NO1 (stereo unspecified)	RGS7-Gao reg inconclusive (no result: GSH fluor)
Cn1nc(C(F)(F)F)c(-c2ccccc2)c1NC(=O)c1ccco1	RGS7-Gao reg inconclusive (no result: GSH fluor)
Cc1ccc(S(=O)(=O)N2CCC(C(=O)Nc3nnc(C45CC6CC(CC(C6)C4)C5)s3)CC2)cc1	none
Cc1occc1C(=O)NN=C1C2CC3CC(C2)CC1C3	GSH fluor 105
CC(C)S(=O)(=O)c1cnc(-c2ccccn2)nc1N	RGS7-Gao reg inconclusive (no result: GSH fluor)
COc1ccc(-n2nc(C(=O)NCC(=O)N3CCN(C)CC3)c3ccccc3c2=O)cc1OC	RGS8-Gao 142[activator] | RGS-Gao 108 | Avidin counter inactive | RGS8-Gao confirm inactive | RGS7-Gao single inactive | RGS16-Gao single inactive | RGS4-Gao confirm inactive | RGS19-Gao single inactive
COc1cc2c(cc1NC(=O)CSc1nnc(Cc3cccs3)n1C)oc1ccccc12	Avidin fluor 105, RGS7-Gao reg 247.5[activator], RGS4-Gao reg 314.7[activator], RGS16-Gao 314.1[activator] | Avidin counter inactive | RGS8-Gao confirm inactive | RGS7-Gao single inactive | RGS16-Gao single inactive | RGS4-Gao confirm inactive | RGS19-Gao single inactive
c1cc2c(cc1Nc1nc(-c3ccc4c(c3)OCO4)cs1)OCCO2	none
CCn1c2ccccc2c2c3ncc4cccn4c3ccc21	RGS7-Gao reg inconclusive (no result: GSH fluor)
O=C(Nc1ccc(Cl)c(Cl)c1)Nc1ccc(Br)cc1F	none
CN(C)CC(C)(C)CNS(=O)(=O)c1ccc(Cl)c(Cl)c1	none
CCC(=O)Nc1cc(-c2nn(CC(=O)N3CCCCC3)c(=O)c3ccccc23)ccc1N1CCOCC1	Avidin fluor 143, RGS7-Gao reg 155.4[activator] | RGS-Gao 117.0 | Avidin counter inactive | RGS8-Gao confirm inactive | RGS7-Gao single inactive | RGS16-Gao single inactive | RGS4-Gao confirm inactive | RGS19-Gao single inactive
N#CC1CCN(c2ncccc2[N+](=O)[O-])CC1	RGS7-Gao reg inconclusive, RGS4-Gao reg 282[activator] (no result: GSH fluor) | Avidin counter inactive | RGS8-Gao confirm inactive | RGS7-Gao single inactive | RGS16-Gao single inactive | RGS4-Gao confirm inactive | RGS19-Gao single inactive
C/C(=N/N1CCN(c2ccccn2)CC1)c1cccc([N+](=O)[O-])c1	none
N#Cc1ccc(/C=N/N=C(N)N)cc1	Avidin fluor 112, RGS7-Gao reg 179[activator], RGS4-Gao reg 220[activator], RGS16-Gao 244[activator] | Avidin counter inactive | RGS8-Gao confirm inactive | RGS7-Gao single inactive | RGS16-Gao single inactive | RGS4-Gao confirm inactive | RGS19-Gao single inactive
CN1C(=O)C(O)(CC(=O)c2ccccc2O)c2cc(Br)ccc21 (stereo unspecified)	RGS8-Gao 148[activator] | RGS-Gao 117 | Avidin counter inactive | RGS8-Gao confirm inactive | RGS7-Gao single inactive | RGS16-Gao single inactive | RGS4-Gao confirm inactive | RGS19-Gao single inactive
CC(C)(C)OC(=O)N1CCC[C@H]1C(=O)N/N=C/c1ccc2ncccc2c1	RGS7-Gao reg inconclusive (no result: GSH fluor)
Cc1ccc(-n2c(SCC(=O)Nc3nccs3)nc3c(c2=O)SCC3)cc1	none
Cc1cccc(C(=O)OCC(=O)Nc2ccc(N3CCCCC3)cc2)c1O	none
Cc1c(Cl)cccc1NC(=S)NCc1ccco1	RGS7-Gao reg inconclusive (no result: GSH fluor)
Cc1ccc(C(=O)Nc2nc(COc3ccccc3)cs2)s1	none (no result: Avidin fluor, RGS7-Gao reg, RGS8-Gao, RGS4-Gao reg, RGS16-Gao) | Avidin counter inactive | RGS8-Gao confirm inactive | RGS7-Gao single inactive | RGS16-Gao single inactive | RGS4-Gao confirm inactive | RGS19-Gao single inactive
COc1ccc(/C=C/C(=O)c2ccccc2)cc1COc1ccccc1F	Avidin fluor 90
Cc1cc2cc(CCNC(=O)c3ccc(C)c([N+](=O)[O-])c3)c(=O)[nH]c2cc1C	RGS7-Gao reg 7.7, RGS8-Gao 16, RGS4-Gao reg 3.7 | Avidin counter inactive | RGS8-Gao confirm inactive | RGS7-Gao single inactive | RGS16-Gao single inactive | RGS4-Gao confirm inactive | RGS19-Gao single inactive
Cc1ccccc1/C=N/n1c(-c2cc(-c3ccccc3)n[nH]2)n[nH]c1=S	RGS7-Gao reg inconclusive, RGS8-Gao 41, RGS4-Gao reg 37 (no result: GSH fluor) | Avidin counter inactive | RGS8-Gao confirm inactive | RGS7-Gao single inactive | RGS16-Gao single inactive | RGS4-Gao confirm inactive | RGS19-Gao single inactive
Cc1c(NC(=O)CNCc2ccc3c(c2)OCO3)c(=O)n(-c2ccccc2)n1C	RGS7-Gao reg inconclusive (no result: GSH fluor)
O=C(NCc1ccc(F)cc1)C(C(=O)NCc1ccc(F)cc1)c1ncc(C(F)(F)F)cc1Cl	none
CCCCOCCCNC(=O)C1CCCCC1	RGS8-Gao 55 | RGS-Gao 84 | Avidin counter inactive | RGS8-Gao confirm inactive | RGS7-Gao single inactive | RGS16-Gao single inactive | RGS4-Gao confirm inactive | RGS19-Gao single inactive
Cc1ccc(-n2c(N)c(C(=O)Nc3c(C)n(C)n(-c4ccccc4)c3=O)c3nc4ccccc4nc32)cc1C	none
CN1CCN(Cc2cc(=O)oc3ccc(Cl)cc23)CC1	none
COC(=O)c1ccccc1S(=O)c1snnc1C (stereo unspecified)	none
O=C(COc1ccc(Br)cc1)NCCO	none
Cc1nnc(NC(=O)CSc2nnc(C)n2Cc2ccccc2)s1	none
COc1ccc(NC(=O)C2CC(=O)OC2c2ccccc2)cc1 (stereo unspecified)	RGS16-Gao 24.1 | RGS-Gao 96.4 | Avidin counter inactive | RGS8-Gao confirm inactive | RGS7-Gao single inactive | RGS16-Gao single inactive | RGS4-Gao confirm inactive | RGS19-Gao single inactive
Cc1ccc(-n2c(N)c(C(=O)N3CCOCC3)sc2=S)cc1	RGS8-Gao 146[activator] | RGS-Gao 120
CN(C)/C=C/C(=O)c1cnc(-c2ccc(Cl)cc2)s1	RGS7-Gao reg 2.5, RGS8-Gao 7.8, RGS4-Gao reg 3.1, RGS16-Gao -6.2 | Avidin counter inactive | RGS8-Gao confirm inactive | RGS7-Gao single inactive | RGS16-Gao single inactive | RGS4-Gao confirm inactive | RGS19-Gao single inactive
CCCCN(CCCC)S(=O)(=O)c1ccc(NC(=O)c2ccc([N+](=O)[O-])cc2Cl)cc1	RGS16-Gao 304[activator] | RGS-Gao 113 | Avidin counter inactive | RGS8-Gao confirm inactive | RGS7-Gao single inactive | RGS16-Gao single inactive | RGS4-Gao confirm inactive | RGS19-Gao single inactive
CCCOc1ccc(C2CC(=O)NC2=O)cc1 (stereo unspecified)	none
